# Only some compounds are listed: those with a hit (about 1.7% of all), similar ones and a draw of the others.
# FGF22 binding: shifts melting point of recombinant human FGF22. hit rate 1.5% among 340,000. activity (Tm shift, normalised), % at 9.99 µM. recombinant FGF22 thermal shift, SYPRO orange fluorescence; percent of sucrose octasulfate shift, DMSO zero. Q9HCT0;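 active = mean Tm shift, scaled 0 neutral to 100 positive control, at about 1.3% or above, every replicate too, limit read from the data; inconclusive = no clear call, values can overlap the other calls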
# Target sequence (Q9HCT0 whole entry, looked up): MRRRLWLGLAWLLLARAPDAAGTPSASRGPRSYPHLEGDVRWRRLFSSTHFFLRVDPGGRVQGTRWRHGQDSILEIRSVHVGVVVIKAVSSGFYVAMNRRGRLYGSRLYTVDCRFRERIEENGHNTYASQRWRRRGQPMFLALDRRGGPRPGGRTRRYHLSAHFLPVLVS
# Vif imaging: blocks HIV Vif function | HEK293T cells, Vif self-association by quenched fluorescence, imaging, 24 h | inhibition, % at 7.49 µM | hit rate 0.35% among 340,000 | AID 602346; in the data active = inhibition above about 50%, passing the limit was not always enough; inconclusive = no clear call, values can overlap the other calls; inactive = below about 31%
# CFTR F508del cor: CFTR F508del correction in bronchial cells; CFBE cells, YFP halide quenching; stimulated with forskolin plus potentiator P3; % fluorescence drop versus neutral controls; activity (quench increase), % at 7.58 µM; hit rate 0.36% among 350,000; AID 720511;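 active = mean added fluorescence quench of at least 8% versus neutral control, with both replicates also reaching 8%; inconclusive = only one of the mean or replicate conditions met; inactive = mean below 8% and not both replicates reaching 8%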;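 also: cells transiently co-express mutant CFTR-F508del with the halide-sensitive YFP; corrector assay measuring rescue of mutant channel to the surface after 24 h compound exposure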
# Active calls of the source: *; u = inconclusive; x = no result given.
SMILES,FGF22 binding,Vif imaging,CFTR F508del cor
O=C(C1CC1)N1[C@H](CO)[C@@H]2c3ccccc3N(S(=O)(=O)c3ccccc3)C[C@@H]21,1.1,x,-1.7
Cc1nnc2ccc(-c3ccc(NS(=O)(=O)c4ccccc4F)cc3)nn12,-0.1,18.5,1.9
CC=Cc1ccc2n(c1=O)C[C@H]1[C@H](CO)[C@@H](C(=O)N[C@@H](C)c3ccccc3)N(C(=O)c3cnccn3)[C@@H]21 (mixture of isomers),0.1,x,x
Cc1noc(C)c1S(=O)(=O)N(C)C[C@H]1Oc2ccc(NS(=O)(=O)c3ccc(F)cc3)cc2CC(=O)N([C@@H](C)CO)C[C@@H]1C,-0.2,x,-1.7
CCCNC(=O)Nc1ccc2c(c1)C(=O)N(C)[C@@H]1CC[C@H](CC(=O)NCC3CCCCC3)O[C@H]1CO2,-0.3,x,-1.0
C[C@@H]1CCCCO[C@@H](CN(C)C(=O)Nc2ccc(F)cc2)[C@H](C)CN([C@@H](C)CO)C(=O)c2cc(NS(=O)(=O)c3ccc(F)cc3)ccc2O1,-0.1,x,1.9
Cc1noc(C)c1NC(=O)Nc1ccc2c(c1)C(=O)N([C@H](C)CO)C[C@@H](C)[C@@H](CN(C)Cc1ccncc1)O2,0.0,x,1.7
CC(C)(C)c1cc(CCC(=O)Nc2ccncc2)cc(C(C)(C)C)c1O,18.4*,-13.8,-0.4
CO[C@H]1CN(C)C(=O)c2cc(NC(=O)NC(C)C)ccc2OC[C@@H](C)N(C(=O)C2CCC2)C[C@H]1C,-0.3,x,1.1
C[C@@H]1CN([C@H](C)CO)C(=O)c2cccc(NS(=O)(=O)c3cn(C)cn3)c2O[C@@H]1CN(C)Cc1ccccc1,0.1,x,-0.4
C[C@@H]1CN([C@@H](C)CO)C(=O)c2cc(N(C)C)ccc2O[C@H]1CN(C)Cc1ccc2c(c1)OCO2,0.0,x,-0.3
N#C[C@H]1[C@H](c2ccccc2)[C@@H](CO)N1C(=O)Cc1ccccc1,-0.1,x,-2.1
CO[C@@H]1CN(C)C(=O)c2cc(NC(=O)Nc3cccc(F)c3)ccc2OC[C@H](C)N(C(=O)Nc2c(C)noc2C)C[C@@H]1C,0.2,x,0.3
COc1ccc(Nc2nc(-c3sc(C)nc3C)cs2)c(OC)c1,-0.2,-2.0,15.7*
COc1ccccc1N(C)S(=O)(=O)c1ccc(C(=O)Nc2ncc(C)s2)cc1,0.4,x,4.9
Cc1ccc(NC(=O)c2c(C)noc2C)cc1S(=O)(=O)N1CCOCC1,0.1,12.2,9.9*
C=C(C)C(=O)N1CC2(CC(c3cccc(NC(=O)c4ccccc4)c3)=NO2)C[C@@H]1C(N)=O (stereo partly drawn),44.1*,0.1,0.0
O=C(CCc1c[nH]c2ccccc12)Nc1ccc(Nc2cccnc2)c(Br)c1,1.1,x,0.6
CC=Cc1ccc2n(c1=O)C[C@H]1[C@H](CO)[C@@H](C(=O)NCc3ccc4c(c3)OCO4)[C@@H]2N1C(=O)CC (mixture of isomers),0.0,x,0.1
Nc1ccc(-c2c3ccc(=O)cc-3oc3cc(O)ccc23)cc1C(=O)O,-0.3,-2.1,8.8*
COc1ccc(C(NC(=O)CNC(C)=O)C(=O)Nc2ccc3c(c2)OCCO3)cc1 (stereo not drawn),x,50.8*,x
COc1ccc(N2CCN(C(=O)c3cccc(NC4=NC5CS(=O)(=O)CC5S4)c3)CC2)cc1 (stereo not drawn),-1.3,4.6,-2.2
CN(C(=O)CSc1nc2ccccc2s1)c1c(N)n(Cc2ccccc2)c(=O)[nH]c1=O,42.9*,-6.4,-1.4
CCC1=Nc2cc(C(=O)NCc3ccco3)ccc2Sc2ccc(Cl)cc21,x,7.7,x
CC1(Cc2ccccc2C#N)C(=O)Nc2cc(-c3ccccc3Cl)ccc21 (stereo not drawn),-0.1,27.3,2.4
SMILES,FGF22 binding,Vif imaging,CFTR F508del cor
Cc1ccccc1C(=O)NNC(=S)NC(=O)c1cccnc1,43.1*,-13.4,1.4
CCN(CC(=O)Nc1c(F)cccc1F)C(=O)CN1C(=O)c2ccccc2C1=O,-0.3,4.7,3.0
NC(=O)c1ccc(NC(=O)COC(=O)CCC(=O)c2ccc(Cl)cc2)cc1,43.3*,-3.8,-2.6
CO[C@@H]1CN(C)C(=O)c2ccc(NS(=O)(=O)c3ccccc3F)cc2OC[C@H](C)NC[C@@H]1C,0.0,x,-0.9
c1ccc(CSc2nc3ncncc3[nH]2)cc1,0.0,-2.0,-5.4
C[C@@H]1CN([C@H](C)CO)C(=O)c2cc(NC(=O)Cc3ccccc3)ccc2O[C@@H]1CN(C)S(C)(=O)=O,-0.2,x,8.0*
COc1cccc(S(=O)(=O)N2C[C@@H](O)COC[C@H]3O[C@@H](CC(=O)N4CCCCC4)CC[C@@H]32)c1,-0.3,x,0.6
S=C(S)N1CCCC1,-0.2,74.9*,-3.0
CCCC(=O)NC(c1ccc(N(C)C)cc1)c1ccc2cccnc2c1O (stereo not drawn),0.0,-6.1,9.8*
C[C@H]1CN([C@@H](C)CO)C(=O)Cc2cc(NC(=O)Cn3cnnn3)ccc2O[C@H]1CN(C)C(=O)Nc1ccc(F)cc1,x,x,0.8
CC1CCC(NC(=O)COc2ccccc2C(N)=O)CC1 (stereo not drawn),x,-3.6,x
C/C=C/c1ccc2c(c1)O[C@@H](CN(C)Cc1cccc(F)c1)[C@@H](C)CN([C@@H](C)CO)S2(=O)=O,0.0,x,1.2
COc1cc2nc3n(c(=O)c2cc1OC)-c1cc2ccccc2cc1C(=O)NC3CC(C)C (stereo not drawn),43.4*,-1.7,-4.3
O=C(c1ccncc1)N1CC[C@@H]2[C@@H](CO)Nc3ccc(Br)cc3[C@@H]21,x,x,0.4
O=C(c1cccc(F)c1)N1CC(=O)N2[C@@H](CO)[C@@H](c3ccc(C#Cc4ccc(F)cc4)cc3)[C@@H]2C1,x,x,8.2*
CC(OC(=O)c1c[nH]c2ccccc12)C(=O)N1CCCC1 (stereo not drawn),-0.5,63.8*,-1.1
CC(C)Nc1c(N)c(=O)oc2ccccc12,x,58.7*,x
CCCCCCCCCC(=O)OCC(O)CO (stereo not drawn),-0.3,1.4,8.2*
CC1(C)NC(=O)N(CC(O)COc2ccccc2-c2ccccc2)C1=O (stereo not drawn),x,7.5,x
COc1ccc(S(=O)(=O)N[C@H]2CC[C@H](CCNC(=O)Cc3ccccn3)O[C@@H]2CO)cc1,0.1,x,-0.3
CC(=O)Nc1ccc(S(=O)(=O)NCC(=O)OCC(=O)NC23CC4CC(CC(C4)C2)C3)cc1,x,75.5*,x
C[C@@H]1CCCCO[C@@H](CN(C)S(=O)(=O)c2cccs2)[C@@H](C)CN([C@H](C)CO)C(=O)c2cc(NC(=O)C3CCCCC3)ccc2O1,-0.3,x,-0.4
COc1ccc(Br)cc1/C=C/C(=O)NC(=S)Nc1ccc(Cl)c(C(=O)O)c1,0.0,-0.7,7.1
C[C@@H]1CN([C@@H](C)CO)C(=O)c2cc(C#C[C@@H](C)O)cnc2O[C@@H]1CN(C)C(=O)c1ccccc1F,0.3,x,-2.1
O=C(OCC(=O)N1CCC(Cc2ccccc2)CC1)c1ccccc1NCCO,-0.2,8.6,-2.8
COc1ccc(C(=O)N=c2sc3c(C)ccc(OC)c3n2C)cc1OC,0.0,-0.1,4.4
Cc1cc(CSc2ccccc2)ccc1NC(=O)c1ccc(C)c([N+](=O)[O-])c1,43.4*,-7.2,0.5
CCN1CCN(c2cc(C)c3cc(NC(=O)CCC(=O)Nc4ccc(OC)c(OC)c4)ccc3n2)CC1,-0.3,x,4.5
O=C(COc1ccc(F)cc1Cl)NC1CCCCCC1,-0.2,-3.2,-5.0
CCOc1ccc(NC(=O)CN(C)C(=O)C2CC(=O)N(CCc3ccc(OC)c(OC)c3)C2)cc1OCC (stereo not drawn),6.3*,-10.2,-0.3

# Screening data as filed in PubChem BioAssay.
